CBFb-RUNX1 inh – CBF-beta/RUNX1 interaction disruption. Q01196+Q13951. AlphaScreen CBFb-His/RUNX1-biotin binding, biochemical. Potency, µM (top dose mostly 59.8 µM), for inactives: top-dose activity, negative = inhibition, most hits filed as inhibitors. 230,000 tested, under 10 active; further: % of control where 0% means no effect
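Inhibition was taken as any reduction in AlphaScreen signal from the CBF-beta–RUNX1 pair (His and biotin tags, 30 nM each), measured after compound (15 min) and bead (90 min) incubations at room temperature.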
ALDH1A1 inh – inhibitors of human aldehyde dehydrogenase 1A1. Purified ALDH1A1, NADH fluorescence, propionaldehyde substrate. AID 1030. hit rate 7.3% among 220,000. Potency, µM (titrated, usually from 75.3 µM), without a hit: top-dose activity, negative = inhibition, usual class: inhibitors. P00352; active means well fitted inhibition curve with a large enough effect, not every such curve was filed as active; inconclusive means small, poorly fitted or top-dose-only effect, or another doubt; inactive means no such curve, though single readings can be large or run the other way;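 further: potency means the concentration at half of the fitted maximal effect; plate controls were no enzyme wells and a reference inhibitor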
HTT aggregate – inhibitors of mutant huntingtin aggregate formation in PC12 cells; PC12 HttQ103-GFP aggregates, Acumen cytometry, 40 h; Potency, µM (top dose mostly 46.1 µM), without a hit: at the highest dose activity change, negative = inhibition, actives largely listed as inhibitors; hit rate 1.1% among 220,000; AID 1688; further: potency means the concentration at half of the fitted maximal effect; on the % scale 0 is the no-effect control and ±100 the full control effect; nearly all actives have a fitted effect of over 60% in size
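Read-out: GFP aggregate count by laser scanning cytometer (488 nm excitation, 500-530 nm emission, 1–25 µm objects >6 SD above background). Cells: PC12, inducible HTTex1-Q103-GFP, 100 nM tebufenozide; compounds titrated.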
HTT ATP protect – cytoprotection in Huntington HTT-Q103 PC12 cell model | PC12 HTT-Q103 induced, cytoprotection, ATP luminescence, 40 h | Potency, µM (series often up to 56.4 µM), without a hit: cytoprotection (ATP increase), actives largely listed as activators | hit rate 0.14% among 230,000; further: potency means the concentration at half of the fitted maximal effect; % of control where 0% means no effect; nearly all actives have a fitted effect of over 45% in size
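PC12 cells with ecdysone-inducible HTT exon 1 Q103-GFP, induced with 100 nM tebufenozide and co-treated with library compounds in a dose series (1536-well, 1500 cells/well). Cytoprotection read as ATP content by ATPlite luminescence.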
PNC assembly inh – perinucleolar compartment assembly inhibition; hit rate 3.1% among 140,000; activity change (PNC), negative = inhibition, % at 10 µM; PC3M PTB-GFP, PNC prevalence imaging, 16 h; hits give low values;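 active means readout at or below -70, meaning at least 70% loss of cells showing the perinucleolar compartment, a nuclear body marking cancer cells; inconclusive means readout between -30 and a set limit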;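 further: plate controls were DMSO wells for no effect and camptothecin positive control wells for full effect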
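PC3M cells stably expressing PTB-GFP, 750–1000 cells/well, treated 16 h at 37 °C with compound (23 nl of library stock), in duplicate. After paraformaldehyde fixation and Hoechst stain, imaged at 20x; PNC prevalence scored by image analysis.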
HPGD inh – HPGD (human) dehydrogenase inhibition; P15428; purified HPGD, NADH fluorescence kinetic, PGE2 substrate; Potency, µM, for inactives: at the top dose activity change, negative = inhibition, most hits filed as inhibitors; hit rate 4.3% among 150,000; AID 894; active means well fitted inhibition curve with a large enough effect, not every such curve was filed as active; inconclusive means small, poorly fitted or top-dose-only effect, or another doubt; inactive means no such curve, though single readings can be large or run the other way; further: potency means the concentration at half of the fitted maximal effect; on the % scale 0 is the no-effect control and ±100 the full control effect
Target sequence (P15428 whole entry, looked up): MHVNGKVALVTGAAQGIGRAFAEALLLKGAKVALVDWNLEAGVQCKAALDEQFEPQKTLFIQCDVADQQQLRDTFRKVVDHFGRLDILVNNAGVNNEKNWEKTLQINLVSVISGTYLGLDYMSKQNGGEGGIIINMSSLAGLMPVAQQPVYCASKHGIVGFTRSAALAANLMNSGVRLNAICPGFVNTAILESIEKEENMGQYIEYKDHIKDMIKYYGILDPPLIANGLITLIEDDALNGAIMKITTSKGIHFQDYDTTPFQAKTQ
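NADH formation kinetics: reaction with 30 uM PGE2 and 1 mM NAD+ (final), 20 nM enzyme, Tris-HCl pH 8 with Tween 20, after 15 min compound preincubation at room temperature. Fluorescence change, last versus first of five reads.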
Active calls of the source: *; ? = inconclusive; / = not tested or not shown; [ ] = remark or other dose. In the library only some 11% were active in any assay of this set; here they are far more common. Unless noted, the call rests on the fitted dose curve; in most records, active means well fitted curve in the direction sought with a large enough effect; inconclusive means small, poorly fitted or top-dose-only effect, or another doubt; inactive means no such curve, though single readings can be large; an effect the other way counts as inactive or inconclusive.

SMILES	CBFb-RUNX1 inh	ALDH1A1 inh	HTT aggregate	HTT ATP protect	PNC assembly inh	HPGD inh
Oc1ccc(C=NC2CCCCC2)c(O)c1	8%	?	-16%[9.22 µM]	5%[10 µM]	/	/
CC1(C)CC(=O)c2cnc(N3CCc4ccccc43)nc2C1	-6%	/	8%[9.22 µM]	-22%[10 µM]	/	/
COc1ccc(O[C@H]2C=C[C@@H](c3ccccc3)O[C@@H]2CO/N=C(\C)CCC(=O)OC[C@H]2O[C@H](c3ccccc3)C=C[C@@H]2Oc2ccc(OC)cc2)cc1	4%[2.36 µM]	?	3%	/	50	-10%
CC(C)c1cc(NCC2CCCO2)n2c(nc3ccccc32)c1C#N (centres undefined)	7%	?	10%	-9%	-11	?
O=C(NC(=S)Nn1cnnc1)c1cccc(Br)c1	-3%	7.9µM*	1%	14%[10 µM]	-27	22µM*
C=CCN1CC(C(=O)N(CCCN(C)C)C(=O)NCC)CC2c3cccc4[nH]cc(c34)CC21 (centres undefined)	10%	/	2%	-26%	/	/
Cc1cccc(/N=C/c2nc(-c3ccccc3Br)oc2O)n1	4%	3.5µM*	-23%	-16%	/	/
CC1=NN(c2nc(-c3ccc(C)cc3)cs2)C(=O)C1N=Nc1ccccc1O (centres undefined)	?	?	-33%[9.22 µM]	-60%[10 µM]	/	/
O=c1c(CN2CCN(c3ccccn3)CC2)coc2ccccc12	12%	25µM*	-4%	-26%[0.074 µM]	9	-2%
C=C(C)COc1ccc(-c2n[nH]c(C)c2-c2ccc(OC)c(OC)c2)c(O)c1	-9%	/	-23%[9.22 µM]	-48%[10 µM]	/	/
CC(C)(C)c1ccc(S(=O)(=O)NCC(=O)N2CCN(C(=O)c3ccco3)CC2)cc1	5%	1.6µM*	20%	3%[0.074 µM]	9	4%
O=S(=O)(O)CCCS(=O)(=O)O	/	/	-10%	6%	/	/
O=S(c1ccc2ccccc2c1)c1cnns1 (centres undefined)	-4%	?	18µM*	-88%	-13	-12%
CCSc1nnnn1-c1ccccc1	2%	?	20%	5%[10 µM]	-14	-8%
COc1ccc(C(=O)N2CCC[C@@]3(CCN(Cc4nccs4)C3)C2)cc1	/	8.9µM*	/	0%	/	-24%
CCCCCCNc1c([N+](=O)[O-])c(=O)sc2ccccc12	-2%	-15%	?	18%	/	/
Cn1c(=O)c([N+](=O)[O-])c(NCc2ccccc2Cl)c2ccccc21	-10%	/	7%[9.22 µM]	13%[10 µM]	/	/
CCCCC/C=C\C\C=C/C=C/C=C/[C@@H](SCC(N)C(=O)O)[C@@H](O)CCCC(=O)O (some centres undefined)	5%	4%	/	?	/	2%
COCCNS(=O)(=O)c1ccc(-c2ccc(C)cc2)cc1	1%	?	?	-8%	-18	?
Cc1ccc(C)c(N(CC(=O)NC2CCCC2)C(=O)c2oc(C(C)(C)C)cc2C)c1	18%	1%	25µM*	1%[10 µM]	-22	-20%
CCC(C)(C)n1nnnc1C(C(C)C)N(CCN1CCOCC1)Cc1cc2cccc(C)c2[nH]c1=O (centres undefined)	-4%	?	-5%	-16%	-20	2%
CCOc1ccccc1Nc1nc(-c2sc(C)nc2C)cs1	-15%	20µM*	10%[9.22 µM]	14%[10 µM]	/	/
CCCSc1nc2c(c(=O)[nH]c(=O)n2C)n1Cc1ccc(C)cc1	1%	4%	2%	-33%	?	-7%
COCCCNC(=O)NC(=O)c1ccccc1	-2%	-7%	2%	/	-18	1%
Cc1ccc(C(=O)N2CCN(c3ccc([N+](=O)[O-])c(NCc4cccnc4)c3)CC2)cc1	-21%	13µM*	-8%	4%[10 µM]	-22	-9%
Cc1ccccc1CSCCNC(=O)c1ccccc1	-2%	?	11%	-34%[0.074 µM]	4	32µM*
COCCOC(=O)c1c(NC(=O)CN2CCc3ccccc32)sc(C(N)=O)c1C	-10%	14µM*	44%[9.22 µM]	-2%[10 µM]	/	/
N#CCCn1cc(/C=N/O)c(-c2ccc(F)cc2)n1	-1%	19%	-4%[9.22 µM]	3%	9	-4%
